Compound activity from PubChem BioAssay.
A selection: hits, their analogues and other compounds. The true share with any hit is near 1.3%.
CIT2 TOR yeast: modulators of CIT2-GFP expression in yeast, primary screen, S. cerevisiae, GFP fusion, multiplex flow cytometry, MLPCN library; S. cerevisiae CIT2-GFP strain, 3 h; 100 means same as DMSO wells; GFP response vs DMSO, % at 10 µM; 320,000 tested, 0.065% active;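 active means GFP response relative to DMSO above a set limit, near the screen mean plus 3 SD, cut at about 150% in these data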;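 further: ratio of well median GFP fluorescence to mean of DMSO wells on the plate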
Efflux pump mplx: inhibitors of Candida efflux pumps in yeast, primary screen, S. cerevisiae, Nile Red, multiplex; S. cerevisiae Candida pump triplex; 330,000 tested, 0.44% active; inhibition, % at 10 µM;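 active means plate passing quality check with inhibition over a set limit, or well fluorescence over plate mean plus 4 SD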;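 further: Nile Red retained in pooled yeast measured as flow cytometry median fluorescence; higher means more Nile Red kept so more efflux inhibition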
RPL19A-GFP yeast: RPL19A-GFP expression modulators in yeast, primary screen, cell-based, S. cerevisiae, multiplex flow cytometry, MLPCN | percent response vs DMSO, % at 10 µM | 330,000 tested, 0.3% active | S. cerevisiae RPL19A-GFP strain, 3 h; active compounds read low | AID 2025, 2009;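 active means percent response vs DMSO below 50%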;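 further: median channel GFP fluorescence of the barcoded RPL19A-GFP strain; lower means less RPL19A-GFP as with rapamycin TOR inhibition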
MEP2-GFP yeast: modulators of MEP2-GFP levels in yeast, primary screen, S. cerevisiae, multiplex flow cytometry, MLPCN library; AID 2016, 2009; GFP response vs DMSO, % at 10 µM; 330,000 tested, 0.51% active; S. cerevisiae MEP2-GFP strain, 3 h; 100% = DMSO control level;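 active means GFP response versus DMSO above a set limit, roughly screen mean plus 3 SD, cut at about 180% in these data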;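 further: median GFP fluorescence of the barcode-gated MEP2-GFP cells per well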
AGP1-GFP MLPCN: modulators of AGP1-GFP expression in yeast TOR pathway, primary screen, cell-based, multiplex flow cytometry, S. cerevisiae, MLPCN library. 3 h; GFP as percent of DMSO wells. GFP response vs DMSO, % at 10 µM. 320,000 tested, 0.02% active. AID 2066, 2009;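 active means GFP response relative to DMSO above a set limit, near screen average plus 3 SD, cut at about 150% in these data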;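 further: median GFP channel fluorescence of the gated AGP1 strain per well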
LAP4 TOR yeast: modulators of LAP4-GFP expression in yeast, primary screen, S. cerevisiae, multiplex flow cytometry, MLPCN library; 3 h; median GFP as percent of DMSO wells; GFP response vs DMSO, % at 10 µM; 320,000 tested, 0.34% active; AID 2023, 2009;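 active means GFP response vs DMSO above a set limit, about the screen mean plus 3 SD, cut at about 150% in these data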
LAP4 cherry2: LAP4-GFP expression modulators in yeast, confirmation, cell-based, second cherry pick, flow cytometry; shares compounds with LAP4 TOR yeast; S. cerevisiae LAP4-GFP strain, 3 h; GFP response vs DMSO, % at 10 µM; 590 tested, 20% active; AID 2621, 2010;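 active means GFP signal as percent of the solvent control above about 150%, meaning raised reporter expression, limit read from the data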
MEP2-GFP pick2: modulators of MEP2-GFP levels in yeast, confirmation, S. cerevisiae, flow cytometry GFP, second cherry picks. GFP response vs DMSO, % at 10 µM. S. cerevisiae MEP2-GFP strain, 3 h. shares compounds with LAP4 TOR yeast. 590 tested, 10% active;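 active means GFP signal above 150% of the solvent control wells, that is a rise of more than half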;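 further: median channel GFP fluorescence of all gated yeast cells per well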
RPL19A GFP CP2: RPL19A-GFP modulators in TOR pathway yeast, confirmation, cell-based, S. cerevisiae, flow cytometry, second cherry pick; shares compounds with LAP4 TOR yeast; S. cerevisiae RPL19A-GFP strain, 3 h; active compounds read low; 100% means same as DMSO wells; GFP response vs DMSO, % at 10 µM; 590 tested, 3% active; AID 2623, 2010;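 active means under 65% GFP response relative to DMSO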;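 further: median GFP channel fluorescence per well over the all cells gate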
CIT2 GFP CP2: modulators of CIT2-GFP expression in yeast, confirmation, flow cytometry, second cherry pick, single plex; shares compounds with LAP4 TOR yeast; S. cerevisiae CIT2-GFP strain, 3 h; DMSO control wells read 100%; GFP response vs DMSO, % at 10 µM; 590 tested, 8% active; AID 2624, 2010;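 active means GFP response vs DMSO above about 150%, limit read from the data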;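 further: median green fluorescence per well over all gated yeast cells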
AGP1-GFP pick2: AGP1-GFP expression modulators, hit retest, confirmation, cell-based, flow cytometry, S. cerevisiae, cherry pick set 2. shares compounds with LAP4 TOR yeast. S. cerevisiae AGP1-GFP strain, 3 h. percent response vs DMSO, % at 10 µM. 590 tested, under 10 active. AID 2643, 2010;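 active means over 150 percent of DMSO response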;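 further: median GFP channel fluorescence over all cells without mother daughter split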
Yeast autofluor: compound autofluorescence in yeast s288c, dose response, artefact control for yeast TOR pathway GFP screen, s288c strain | fluorescence change (kMESF span) at 33 µM | 610 tested, under 10 active | shares compounds with LAP4 TOR yeast | S. cerevisiae s288c, 520 nm autofluorescence, flow cytometry, 3 h; active compounds read high; zero means same as solvent-only cells;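 active means fluorescence span over the dose series, or activity score, above about 33, limit read from the data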
Numbers stand for hits.

What do the screens show for `Cc1oc2c(c1C(=O)O)C(=O)c1ccccc1C2=O`?
CIT2 TOR yeast: inactive; Efflux pump mplx: inactive; RPL19A-GFP yeast: inactive; MEP2-GFP yeast: inactive; AGP1-GFP MLPCN: inactive; LAP4 TOR yeast: 156; LAP4 cherry2: inactive; MEP2-GFP pick2: inactive; RPL19A GFP CP2: inactive; CIT2 GFP CP2: inactive; AGP1-GFP pick2: inactive

Results for COCCCn1c(=N)c(C(N)=S)cc2c(=O)n3cccc(C)c3nc21 ?
CIT2 TOR yeast: inactive; Efflux pump mplx: inactive; RPL19A-GFP yeast: inactive; MEP2-GFP yeast: inactive; AGP1-GFP MLPCN: inactive; LAP4 TOR yeast: inactive

What do the screens show for `C=CCN1CCN(C(=O)c2ccc3c(c2)OCO3)CC1`?
CIT2 TOR yeast: 157; Efflux pump mplx: inactive; RPL19A-GFP yeast: inactive; MEP2-GFP yeast: inactive; AGP1-GFP MLPCN: inactive; LAP4 TOR yeast: inactive; LAP4 cherry2: inactive; MEP2-GFP pick2: inactive; RPL19A GFP CP2: inactive; CIT2 GFP CP2: inactive; AGP1-GFP pick2: inactive

Results for COc1ccc(-c2[nH]c3ccccc3c2SCCNC(=O)c2ccccc2)cc1 ?
CIT2 TOR yeast: inactive; Efflux pump mplx: inactive; RPL19A-GFP yeast: inactive; MEP2-GFP yeast: 662; AGP1-GFP MLPCN: inactive; LAP4 TOR yeast: 217; LAP4 cherry2: inactive; MEP2-GFP pick2: inactive; RPL19A GFP CP2: inactive; CIT2 GFP CP2: inactive; AGP1-GFP pick2: inactive

How did Cc1ccc(S(=O)(=O)N2CCCC2C(=O)NCc2ccncc2)cc1 (configuration not stated) do in these assays?
CIT2 TOR yeast: 161; Efflux pump mplx: inactive; RPL19A-GFP yeast: inactive; MEP2-GFP yeast: inactive; AGP1-GFP MLPCN: inactive; LAP4 TOR yeast: inactive; LAP4 cherry2: inactive; MEP2-GFP pick2: inactive; RPL19A GFP CP2: inactive; CIT2 GFP CP2: inactive; AGP1-GFP pick2: inactive; Yeast autofluor: inactive

Results for O=C(NCCc1ccc(Cl)cc1)C1CCN(S(=O)(=O)N2CCC3(CC2)OCCO3)CC1 ?
CIT2 TOR yeast: inactive; Efflux pump mplx: inactive; RPL19A-GFP yeast: inactive; MEP2-GFP yeast: inactive; AGP1-GFP MLPCN: inactive; LAP4 TOR yeast: inactive

What do the screens show for `COc1ccccc1C1CCN(Cc2cccc3ccccc23)CC1`?
CIT2 TOR yeast: inactive; Efflux pump mplx: inactive; RPL19A-GFP yeast: inactive; MEP2-GFP yeast: inactive; AGP1-GFP MLPCN: inactive; LAP4 TOR yeast: inactive

Results for COCCCNC(=O)Cn1ccc(N)nc1=O ?
CIT2 TOR yeast: inactive; Efflux pump mplx: inactive; RPL19A-GFP yeast: inactive; MEP2-GFP yeast: inactive; AGP1-GFP MLPCN: inactive; LAP4 TOR yeast: inactive
